Assay results taken from PubChem BioAssay (NCATS).
Values joined by “and” are separate entries in the source; they are usually repeats but may differ in a detail not shown here. Identical values can stand only once. Inconclusive results are not listed. Active and inactive are the calls of the source. Unless noted, calls follow the shape of the dose curve; as a rule, active = well fitted curve in the direction sought with a large enough effect; inconclusive = small, poorly fitted or top-dose-only effect, or another doubt; inactive = no such curve, though single readings can be large; an effect the other way counts as inactive or inconclusive.

How the values were obtained:
[1] = Cell Viability - BJ (AID 421; calls by dose curve;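 also: potency is read from the fitted curve at half-maximal effect; cells exposed to compound for 40 hours at 37 °C before readout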); details: BJ fibroblast viability, qHTS
Method in brief: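 Luminescent ATP signal (CellTiter-Glo, 20 min at room temperature) served as the read-out of viable BJ cells after 40 hours of compound treatment. Responses were scaled between DMSO and 100 uM tamoxifen, and AC50 values were obtained by Hill modeling.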

[2] = Cell Viability - HepG2 (AID 433; calls by dose curve;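 also: potency is read from the fitted curve at half-maximal effect; potency for ATP loss meaning cytotoxicity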); details: qHTS
Method in brief: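 HepG2 hepatocellular carcinoma cells (1500/well) were treated with compounds for 40 h at 37 °C in complete medium; intracellular ATP was read by CellTiter-Glo luminescence. Data were normalized to DMSO and 100 uM tamoxifen, and AC50 came from Hill fits.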

[3] = Cell Viability - MRC5 (AID 434; calls by dose curve;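 also: potency is read from the fitted curve at half-maximal effect; potency reflects cytotoxicity seen as loss of intracellular ATP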); details: MRC5 lung fibroblast viability, qHTS
Method in brief: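 qHTS cytotoxicity in human lung fibroblast MRC5 cells; 40 hr treatment, 37 °C; cellular ATP by luciferase luminescence; DMSO = 0%, 100 uM tamoxifen = 100% inhibition; Hill-fit AC50.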

[4] = Cell Viability - SK-N-SH (AID 435; calls by dose curve;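 also: potency is read from the fitted curve at half-maximal effect; compound exposure lasted 40 h at 37 °C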); details: SK-N-SH neuroblastoma cell viability qHTS
Method in brief: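 SK-N-SH human neuroblastoma cells (1500/well) were exposed to compounds in complete medium for 40 h at 37 °C, and intracellular ATP was then measured by CellTiter-Glo luminescence. AC50 was taken from Hill fits, normalized to DMSO and 100 uM tamoxifen.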

[5] = target: Mitogen-activated protein kinase 10 (Mus musculus) (UniProt Q61831); assay: JNK3 AlphaScreen Assay (AID 530; active = well fitted curve in either direction with a large enough effect, not every such curve was filed as active;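 also: kinase came from lysate of stimulated human HepG2 cells; signal reports phosphorylation of biotinylated GST-cJun 1-79 at Ser73 with 10 µM ATP; % is scaled to controls: 0 for no effect and ±100 for the full control effect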); details: JNK3 lysate, c-Jun phosphorylation; series mostly up to 57.1 µM
Method in brief: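 Compound titrations were preincubated 15 minutes at room temperature with substrate, antibody and pre-activated JNK3-containing HepG2 lysate. Reactions were started with 10 uM ATP and stopped with EDTA-containing bead buffer for AlphaScreen detection.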

[6] = Cell Viability - N2a (AID 540); details: N2a mouse neuroblastoma cell viability; at 92.2 µM (top of the series);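 also: plate controls were DMSO alone for no effect and tamoxifen control for full effect; nearly all actives have a fitted effect of over 45% in size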
Method in brief: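 Luminescent ATP signal (CellTiter-Glo, 20 min at room temperature) served as the viability read-out after N2a cells were treated with compounds for 40 hours at 37 °C. Concentration-response data were fitted to the Hill equation for AC50.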

[7] = Cell Viability - HUV-EC-C (AID 542); details: HUV-EC-C endothelial cell viability, qHTS; series mostly up to 92.2 µM; also: % is scaled to controls: 0 for no effect and ±100 for the full control effect; nearly all actives have a fitted effect of over 35% in size
Method in brief: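 qHTS cytotoxicity: HUV-EC-C, 1000 cells/well, 5 hr settle, compound 40 hr 37 °C, CellTiter-Glo, luminescence. AC50 via Hill equation.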

[8] = Cell Viability - SH-SY5Y (AID 544); details: SH-SY5Y neuroblastoma cell viability; viability change, negative = cytotoxic: at 92.2 µM (top of the series); also: nearly all actives have a fitted effect of over 55% in size
Method in brief: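 Luminescent ATP read-out (CellTiter-Glo) measures loss of viable SH-SY5Y neuroblastoma cells after 40 hr compound exposure at 37 °C. AC50 values derive from standard Hill modelling of qHTS concentration-response data.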

[9] = Cell Viability - Renal Proximal Tubule (AID 545); details: renal proximal tubule cells viability; at 91.7 µM (top of the series), primary cells of rat origin unless noted; also: nearly all actives have a fitted effect of over 40% in size
Method in brief: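 Primary rat renal proximal tubule cells (1000/well) were treated with compounds for 40 hr at 37 °C in complete medium. Intracellular ATP was measured by CellTiter-Glo luminescence, and AC50 values came from Hill-equation fits of concentration-response data.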

[10] = Cell Viability - Mesenchymal (AID 546); details: mesenchymal cells viability, qHTS; series mostly up to 91.7 µM;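 also: cells exposed to compound for 40 hours before reading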
Method in brief: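 AC50 values reflect the drop in intracellular ATP in a human kidney mesenchymal line derived from normal glomeruli. Treatment lasts 40 hr at 37 °C in complete medium, and the signal comes from CellTiter-Glo luminescence.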

[11] = Cellular Toxicity (caspase-3) Jurkat (AID 655); details: Jurkat caspase-3 activation, luminescence, DMSO = 0%, tamoxifen = 100%; at 92.2 µM (top of the series);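 also: cells exposed to compound for 16 h at 37 °C before reading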
Method in brief: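 Jurkat cells (5000/well) in complete medium were treated with compounds for 16 hr at 37 °C, then Caspase-Glo 3/7 luminescence was read after 20 min at room temperature. Data normalized to DMSO (basal) and 100 uM tamoxifen (100%); AC50 from Hill fit.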

[12] = Cellular Toxicity (caspase-3) SHSY5Y (AID 657); details: SH-SY5Y caspase-3 activation, DMSO zero, 10 µM staurosporine = 100%; series mostly up to 91.7 µM;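 also: cells exposed to compound for 16 hours at 37 °C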
Method in brief: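 SH-SY5Y human neuroblastoma cells (1500/well) were treated with compounds for 16 h at 37 °C, then Caspase-Glo 3/7 luminescence was read after 1 h at room temperature. Data normalized to DMSO and 10 uM staurosporine; AC50 from Hill fits.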

[13] = Cellular Toxicity (caspase-3) BJ (AID 658); details: BJ fibroblasts, luminescence, normalized: DMSO 0%, staurosporine 100%; series mostly up to 91.7 µM;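 also: cells exposed to compound for 16 hours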
Method in brief: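 Readout: Caspase-Glo 3/7 luminescence increase in BJ cells after 16 hr treatment at 37 °C. Staurosporine and tamoxifen served as positive controls; AC50 values came from Hill modelling of data normalized to DMSO and 10 uM staurosporine.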

[14] = Cellular Toxicity (caspase-3) MRC-5 (AID 659); details: MRC-5 cells, luminescence, normalized: DMSO 0%, 10 µM staurosporine 100%; series mostly up to 91.7 µM
Method in brief: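 Concentration-dependent caspase 3/7 activation is measured in human normal lung fibroblasts (MRC-5) following 16-hour treatment. AC50 values come from standard Hill-equation modeling of luminescence normalized to DMSO and 10 uM staurosporine.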

[15] = Cellular Toxicity (caspase-3) Mesangial (AID 660); details: mesangial cells, normalized: DMSO 0%, 100 µM tamoxifen 100%; series mostly up to 91.7 µM;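 also: combined caspase 3 and 7 activity read by Caspase-Glo luminescence; cells exposed to compound for 16 h before the caspase read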
Method in brief: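 Mesangial cells, 1000/well, 5 h settle at 37 °C; compound 16 h, 37 °C; Caspase-Glo 3/7 reagent 20 min RT; luminescence. Norm.: DMSO = 0%, tamoxifen 100 uM = 100%. AC50, Hill fit.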

[16] = Cellular Toxicity (caspase-3) SK-N-SH (AID 661); details: SK-N-SH caspase-3 activation, qHTS, DMSO as zero, staurosporine as full; series mostly up to 91.7 µM;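 also: cells exposed to compound for 16 hours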
Method in brief: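 Human neuroblastoma SK-N-SH, 1500 cells/well, 5 hr pre-incubation, then compound 16 hr, 37 °C. Caspase-Glo 3/7 reagent, 1 hr RT, luminescence. Norm. to DMSO/10 uM staurosporine; Hill-fit AC50.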

[17] = Cellular Toxicity (caspase-3) Renal Proximal Tubule (AID 667); details: renal proximal tubule cells; at 91.7 µM (top of the series), primary cells freshly taken from rat, solvent-only wells 0%, staurosporine 100% unless noted;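 also: cells exposed to compound for 16 hours at 37 °C before detection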
Method in brief: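 Primary rat proximal tubule cells, 1000/well, 5 h plating at 37 °C, then compound 16 h at 37 °C. Caspase-Glo 3/7 reagent, 1 h RT, luminescence. Normalized to DMSO (basal) and 10 uM staurosporine (100%); Hill-fit AC50.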

[18] = qHTS Assay for Identification of Small Molecule Inducers of Hypoxia Response (AID 2120; active = well fitted curve in the direction sought with a large enough effect in the signal ratio, with a control signal flat, not every such curve was filed as active; the % refers to the signal ratio; also: 0% is about no effect); details: hypoxia response reporter cells, beta-lactamase ratio readout; series mostly up to 104 µM
Method in brief: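 ME-180 HRE-bla cells plated in Opti-MEM/0.5% dialyzed FBS, rested 4-5 h, then dosed with compound titrations by pin tool. After 17 h at 37 degrees C, CCF4 dye loaded 2.5 h at RT; 460/530 nm ratio gave %Activity and AC50.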

[19] = qHTS assay for small molecule disruptors of the mitochondrial membrane potential - 5 hr assay (AID 651755; calls by dose curve; also: % is scaled to controls: 0 for no effect and ±100 for the full control effect; nearly all actives have a fitted effect of over 40% in size); details: JC-1-type ratio dye; series mostly up to 92.2 µM
Method in brief: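 HepG2, 2,000 cells/well, overnight attach; cpd or DMSO 5 hr, 37C/5% CO2; Mito-MPS 30 min 37C; fluor 490/535 + 540/590 nm.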

[20] = target: Peroxisome proliferator-activated receptor alpha (Homo sapiens) (UniProt Q07869); assay: qHTS assay for small molecule agonists of the peroxisome proliferator-activated receptor alpha (PPARalpha) signaling pathway (AID 651778); details: PathHunter PPARalpha complementation, chemiluminescence, 6 h; active compounds read high; also: % of control where 0% means no effect
Method in brief: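 Chemiluminescence from complemented enzyme reported PPARalpha activation in cells after 6 hr of compound treatment at 37 C. The detection reagent was incubated for 60 min at room temperature, and compounds were scored as agonists.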

Peroxisome proliferator-activated receptor alpha (Homo sapiens), sequence (Q07869 whole entry, looked up): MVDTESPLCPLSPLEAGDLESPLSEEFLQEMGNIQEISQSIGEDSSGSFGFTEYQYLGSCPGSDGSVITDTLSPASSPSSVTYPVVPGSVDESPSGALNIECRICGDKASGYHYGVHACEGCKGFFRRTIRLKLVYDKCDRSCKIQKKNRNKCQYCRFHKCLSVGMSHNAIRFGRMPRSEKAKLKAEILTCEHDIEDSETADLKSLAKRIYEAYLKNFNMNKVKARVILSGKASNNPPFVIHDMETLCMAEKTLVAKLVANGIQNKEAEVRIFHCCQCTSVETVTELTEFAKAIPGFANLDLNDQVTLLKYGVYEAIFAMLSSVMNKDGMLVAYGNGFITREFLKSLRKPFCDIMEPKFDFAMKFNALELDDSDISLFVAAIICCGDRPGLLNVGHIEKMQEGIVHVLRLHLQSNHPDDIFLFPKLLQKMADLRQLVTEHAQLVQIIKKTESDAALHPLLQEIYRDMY

O=C(Cl)/C=C/C(=O)Cl
inactive: Potency [1] > 92 µM | Potency [2] > 92 µM | Potency [3] > 92 µM | Potency [4] > 92 µM | outcome [5] | activity change, negative = cytotoxicity [6] 3.07% | Potency [7] | Potency [8] | activity change, negative = cytotoxicity [9] 2.59% | outcome [10] | caspase-3 activation [11] 0.334% | outcome [12] | outcome [13] | outcome [14] | outcome [15] | outcome [16] | caspase-3 activation [17] -3.63% | outcome [18] | Potency [19] | max response [20] -3.04%

C=CCOC(C)=O
inactive: Potency [1] > 92 µM | Potency [2] > 92 µM | Potency [3] > 92 µM | Potency [4] > 92 µM | outcome [5] | activity change, negative = cytotoxicity [6] -14.3% | Potency [7] | Potency [8] | activity change, negative = cytotoxicity [9] -1.33% | outcome [10] | caspase-3 activation [11] 0.277% | outcome [12] | outcome [13] | outcome [14] | outcome [15] | outcome [16] | caspase-3 activation [17] -7.63% | outcome [18] | Potency [19] | max response [20] 7.33%

CCCSC(=O)Cl
inactive: Potency [1] > 92 µM | Potency [2] > 92 µM | Potency [3] > 92 µM | Potency [4] > 92 µM | outcome [5] | activity change, negative = cytotoxicity [6] -16.5% | Potency [7] | Potency [8] | activity change, negative = cytotoxicity [9] -6.97% | outcome [10] | caspase-3 activation [11] 0.745% | outcome [12] | outcome [13] | outcome [14] | outcome [15] | outcome [16] | caspase-3 activation [17] 5.81% | outcome [18] | Potency [19] | max response [20] -0.0229%

[O-][Br+2]([O-])O
inactive: Potency [1] > 92 µM | Potency [2] > 92 µM | Potency [3] > 92 µM | Potency [4] > 92 µM | outcome [5] | activity change, negative = cytotoxicity [6] -3.27% and 7.55% | Potency [7] | Potency [8] | activity change, negative = cytotoxicity [9] -9.6% and -6.64% | outcome [10] | caspase-3 activation [11] -7.93% and -8.01% | outcome [12] | outcome [13] | outcome [14] | outcome [15] | outcome [16] | caspase-3 activation [17] -18.8% and -17.4% | outcome [18] | Potency [19] | max response [20] 8.01% and -0.25%

CC(Cl)Cl
inactive: Potency [1] > 92 µM | Potency [2] > 92 µM | Potency [3] > 92 µM | Potency [4] > 92 µM | outcome [5] | activity change, negative = cytotoxicity [6] -11.1% | Potency [7] | Potency [8] | activity change, negative = cytotoxicity [9] -11.4% | outcome [10] | caspase-3 activation [11] 1.86% | outcome [12] | outcome [13] | outcome [14] | outcome [15] | outcome [16] | caspase-3 activation [17] -1.5% | outcome [18] | Potency [19] | max response [20] 4.62%

Nc1ccccc1Cl
inactive: Potency [1] > 92 µM | Potency [2] > 92 µM | Potency [3] > 92 µM | Potency [4] > 92 µM | outcome [5] | activity change, negative = cytotoxicity [6] 0.502% | Potency [7] | Potency [8] | activity change, negative = cytotoxicity [9] 6.03% | outcome [10] | caspase-3 activation [11] -0.675% | outcome [12] | outcome [13] | outcome [14] | outcome [15] | outcome [16] | caspase-3 activation [17] 2.73% | outcome [18] | Potency [19] | max response [20] -2.66%

CN=C=S
inactive: Potency [1] > 92 µM | Potency [2] > 92 µM | Potency [3] > 92 µM | Potency [4] > 92 µM | outcome [5] | activity change, negative = cytotoxicity [6] -7.58% | Potency [7] | Potency [8] | activity change, negative = cytotoxicity [9] -2.52% | outcome [10] | caspase-3 activation [11] -1.9% | outcome [12] | outcome [13] | outcome [14] | outcome [15] | outcome [16] | caspase-3 activation [17] -3.52% | outcome [18] | Potency [19] | max response [20] -2.7% and -1.5%

C=CCOC(=O)c1ccccc1N
inactive: Potency [1] > 92 µM | Potency [2] > 92 µM | Potency [3] > 92 µM | Potency [4] > 92 µM | outcome [5] | activity change, negative = cytotoxicity [6] 1.61% | Potency [7] | Potency [8] | activity change, negative = cytotoxicity [9] -5.75% [at 91.7 µM] | outcome [10] | caspase-3 activation [11] 0.746% | outcome [12] | outcome [13] | outcome [14] | outcome [15] | outcome [16] | caspase-3 activation [17] 0.151% [at 91.7 µM] | outcome [18] | Potency [19] | max response [20] 1.13%

ClCBr
inactive: Potency [1] > 92 µM | Potency [2] > 92 µM | Potency [3] > 92 µM | Potency [4] > 92 µM | outcome [5] | activity change, negative = cytotoxicity [6] -7.64% | Potency [7] | Potency [8] | activity change, negative = cytotoxicity [9] -6.27% | outcome [10] | caspase-3 activation [11] -0.634% | outcome [12] | outcome [13] | outcome [14] | outcome [15] | outcome [16] | caspase-3 activation [17] -5.04% | outcome [18] | Potency [19] | max response [20] -7.14%

Brc1ccccc1
inactive: Potency [1] > 92 µM | Potency [2] > 92 µM | Potency [3] > 92 µM | Potency [4] > 92 µM | outcome [5] | activity change, negative = cytotoxicity [6] -4.7% | Potency [7] | Potency [8] | activity change, negative = cytotoxicity [9] -2.95% | outcome [10] | caspase-3 activation [11] -1.45% | outcome [12] | outcome [13] | outcome [14] | outcome [15] | outcome [16] | caspase-3 activation [17] -10.7% | outcome [18] | Potency [19] | max response [20] -0.353% and -0.0548%
